nsP2pro primary: CHIKV nsP2 protease inhibition, primary qHTS; FRET peptide cleavage, nsP2pro, fluorescence 1 h; Potency, µM (series often up to 24.9 µM), for inactives: top-dose activity change, negative = inhibition, hits mostly inhibitors; 1.1% of 31,000 active; further: nearly all actives have a fitted effect of over 60% in size
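Enzyme 150 nM, substrate 2.5 uM (both final); Tris-HCl 10 mM pH 8.0 + 0.01% Tween 20; cpd up to 25 uM, 7 pts; 15 min preinc., 1 h RT; fluorescence ex 525/em 598.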
CHIKV nsP2 cell: cell-based CHIKV nsP2 protease inhibition, secondary | 10% of 450 active | AID 1964100 | shares compounds with nsP2pro primary | Potency, µM (series often up to 51.1 µM), for the others: top-dose activity change, negative = inhibition, hits mostly inhibitors | cell-based CHIKV nsP2 protease reporter assay; further: nearly all actives have a fitted effect of over 70% in size
CHIKV NSP2 FL: full-length CHIKV NSP2 protease inhibition, selectivity. shares compounds with nsP2pro primary. Full-length CHIKV NSP2 protease enzymatic counterscreen. Potency, µM (top dose mostly 50.7 µM), without a hit: top-dose activity change, negative = inhibition, usual class: inhibitors. 39% of 410 active. AID 1964101; further: nearly all actives have a fitted effect of over 65% in size
Furin counterscr: selectivity counter-screen for CHIKV nsP2 protease inhibitors: human furin; shares compounds with nsP2pro primary; Recombinant human furin enzymatic counterscreen, fluorogenic substrate; Potency, µM (titrated, usually from 50.6 µM), for the others: at the top dose activity change, negative = inhibition, most hits filed as inhibitors; 6% of 410 active
Target sequence (P09958 whole entry, looked up): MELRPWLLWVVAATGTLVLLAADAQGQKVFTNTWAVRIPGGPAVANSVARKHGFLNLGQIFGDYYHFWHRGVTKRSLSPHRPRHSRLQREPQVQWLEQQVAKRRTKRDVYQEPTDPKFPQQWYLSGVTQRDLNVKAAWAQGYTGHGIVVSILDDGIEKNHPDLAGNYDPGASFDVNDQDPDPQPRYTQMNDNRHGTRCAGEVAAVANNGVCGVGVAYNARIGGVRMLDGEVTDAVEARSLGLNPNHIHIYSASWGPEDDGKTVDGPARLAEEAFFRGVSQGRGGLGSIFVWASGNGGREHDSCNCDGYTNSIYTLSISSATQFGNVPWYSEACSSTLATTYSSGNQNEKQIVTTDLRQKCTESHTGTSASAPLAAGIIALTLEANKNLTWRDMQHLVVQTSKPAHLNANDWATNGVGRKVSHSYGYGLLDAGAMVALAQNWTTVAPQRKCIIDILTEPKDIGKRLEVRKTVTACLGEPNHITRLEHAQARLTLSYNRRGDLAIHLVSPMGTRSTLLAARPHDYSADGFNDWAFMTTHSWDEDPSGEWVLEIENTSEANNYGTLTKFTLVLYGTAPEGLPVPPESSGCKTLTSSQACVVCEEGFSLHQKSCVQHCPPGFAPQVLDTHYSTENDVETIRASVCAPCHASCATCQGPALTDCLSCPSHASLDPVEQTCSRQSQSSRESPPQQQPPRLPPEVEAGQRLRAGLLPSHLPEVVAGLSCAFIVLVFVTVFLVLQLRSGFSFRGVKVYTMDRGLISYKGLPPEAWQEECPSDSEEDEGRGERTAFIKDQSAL
nsP2 NS23 pep: nsP2pro inhibition on native NS2/3 peptide substrate | shares compounds with nsP2pro primary | Purified CHIKV nsP2 protease, endogenous NS2/3 peptide cleavage | Potency, µM (titrated, usually from 51 µM), inactives show top-dose activity change, negative = inhibition, usual class: inhibitors | 34% of 410 active | AID 1964103; further: nearly all actives have a fitted effect of over 55% in size
Papain cs: papain protease inhibition, counterscreen for nsP2pro inhibitors | shares compounds with nsP2pro primary | purified papain protease activity, enzymatic inhibition | Potency, µM (titrated, usually from 51 µM), for inactives: at the top dose activity change, negative = inhibition, usual class: inhibitors | 5% of 410 active
nsP2pro confirm: CHIKV nsP2 protease inhibition, confirmatory qHTS; Potency, µM (titrated, usually from 25.5 µM), for inactives: at the highest dose activity change, negative = inhibition, hits mostly inhibitors; shares compounds with nsP2pro primary; 43% of 410 active; CHIKV nsP2 protease enzymatic activity, qHTS; further: nearly all actives have a fitted effect of over 75% in size
HCV NS3 counter: inhibits HCV NS3/4A protease in an nsP2pro selectivity counterscreen; Potency, µM (series often up to 50.9 µM), most hits filed as inhibitors; 20% of 410 active; shares compounds with nsP2pro primary; AID 1964106; HCV NS3/4A protease biochemical counterscreen; further: nearly all actives have a fitted effect of over 55% in size
An asterisk follows results filed as active; i = inactive; u = inconclusive; ! = a repeat was not active; [ ] = dose if it differs, or a comment. This is one part of a sample in which hits are shown more often than they occur. The call rests on the fitted dose curve. On the % scale 0 is the no-effect control and ±100 the full control effect; potency means the concentration at half of the fitted maximal effect.

SMILES | nsP2pro primary | others
CCNC(=O)c1ccc(-c2ccc3ncnc(NCCc4cnc[nH]4)c3c2)o1 | -14.1%
COc1ccc(C(=O)n2c(C)c(Cc3cccc(O[C@@H](C)C(=O)O)c3)c3cc(OC(F)(F)F)ccc32)cc1 | 107.5%
COc1ncc(Nc2ncc([C@@H](C)N3CCN(S(C)(=O)=O)CC3)cc2-c2nc(C)nc(N)n2)cc1F | u | CHIKV nsP2 cell=112.9%;CHIKV NSP2 FL=0.0%;Furin counterscr=-16.9%;nsP2 NS23 pep=1.0%;Papain cs=u;nsP2pro confirm=-4.5%;HCV NS3 counter=i
COc1ccc(NC(=O)c2cccnc2)cc1S(=O)(=O)Nc1ccc(Br)cc1 | 2.8%
C=C1CC[C@H]2[C@@](C)(CCC(O)[C@@]2(C)CO)[C@@H]1C/C=C(/C(=O)O)C(O)CO (some centres undefined) | 14.8%
COc1ccc(NC(=O)c2c(NC(=O)c3ccncc3)sc3c2CCC(C(C)(C)C)C3)cc1 (centres undefined) | -18.3%
C=CCNC1=C2C[C@@H](C)C[C@H](OC)[C@H](O)[C@@H](C)/C=C(\C)[C@H](OC(N)=O)[C@@H](OC)/C=C\C=C(/C)C(=O)NC(=CC1=O)C2=O | -23.5%
O=C(O)C(=O)Nc1cccc(-c2nn[nH]n2)c1 | u | CHIKV nsP2 cell=0.1%;CHIKV NSP2 FL=u;Furin counterscr=-7.0%;nsP2 NS23 pep=u;Papain cs=-6.0%;nsP2pro confirm=10µM*;HCV NS3 counter=u
Cc1cnc(-c2ccccc2CO)nc1NCc1ccc(-c2cccnc2)cc1 | i
CCCCCCCCCCCCCCCCCC(=O)O | u | CHIKV nsP2 cell=5.3%;CHIKV NSP2 FL=3.66µM*;Furin counterscr=5.3%;nsP2 NS23 pep=-19.4%;Papain cs=20.6µM*;nsP2pro confirm=4µM*;HCV NS3 counter=i
N[C@@H](Cc1ccc(OS(=O)(=O)c2cccnc2)cc1)C(=O)N1CCN(c2ccccc2)CC1 | 4.0%
COc1cccc(NC(=O)c2cc(-c3ccc(C)c(C)c3)nc3ccccc23)c1 | 0.6%
COC(=O)[C@H](O)[C@H]1C(C)(C)[C@H](OC(=O)C(C)C)[C@@]2(O)C(=O)[C@]1(C)C1CC[C@]3(C)C(CC(=O)O[C@H]3c3ccoc3)[C@]13O[C@@H]32 (some centres undefined) | u | CHIKV nsP2 cell=0.9%[17.6 µM];CHIKV NSP2 FL=u;Furin counterscr=4.4%[17.3 µM];nsP2 NS23 pep=-1.3%[17.2 µM];Papain cs=-4.8%[17.2 µM];nsP2pro confirm=u;HCV NS3 counter=i
Cc1cccc(C)c1-n1c(SCC(=O)Nc2ccc(F)cc2)nnc1-c1cccc([S+](=O)([O-])N2CCCC2)c1 | -3.0%
Cc1nnc2n1C(C)CN(C(=O)Cn1nnc(-c3ccc(F)cc3)n1)C2 (centres undefined) | -5.0%
O=C1NC2(CCCN([S+](=O)([O-])c3ccsc3)C2)COc2ccccc21 (centres undefined) | i
O=C(c1ccc(-c2ccco2)cc1)N1CCOC(c2ccccc2)C1 (centres undefined) | 7.94µM* | CHIKV nsP2 cell=u;CHIKV NSP2 FL=10.3µM*;Furin counterscr=-3.0%;nsP2 NS23 pep=u;Papain cs=-12.8%;nsP2pro confirm=8.96µM*;HCV NS3 counter=i
CC1=C(C(=O)NC2CCCCC2)C(c2ccccc2Br)N=C(Nc2nc3ccccc3o2)N1 (centres undefined) | -10.3%
CCN1C[C@H](C)n2c(c(O)c3c(=O)n(Cc4ccc(F)c(Cl)c4)nc(C(=O)NC)c32)C1=O | -12.5%
C=C[C@]1(C)C[C@H](O)[C@H]2C(=C)C(=O)O[C@@H]2[C@H]1C(=C)CO | u | CHIKV nsP2 cell=u;CHIKV NSP2 FL=u;Furin counterscr=-3.7%;nsP2 NS23 pep=-23.1%;Papain cs=-9.9%;nsP2pro confirm=u;HCV NS3 counter=i
c1cncc(-c2ccc3ncnc(NCc4cccs4)c3c2)c1 | i
C=C1[C@@H]2CC[C@@]3(C)[C@H](c4ccoc4)OC(=O)C[C@]13O[C@H]1CC(=O)C(C)(C)[C@H](C(O)C(=O)OC)[C@]12C (some centres undefined) | -18.1%[10 µM]
Cc1ccccc1C(=O)N1CCC2(CC1)CC(c1cccc(C(F)(F)F)c1)=NO2 | 1.4%

High-throughput results (PubChem)
